# From PubChem BioAssay (EPA / NIEHS)
# Activity calls are given as the source filed them. The calls were made as follows: active = hit-call score of the fitted dose curve at least 0.9, where 1 is the maximum; inactive = score below 0.9.
# Experiment: ATG_PPRE_CIS: Attagene CIS-FACTORIAL HepG2 Assay for human Peroxisome Proliferator-activated Response Element (PPRE) (AID 2282958)
# Conditions: HepG2 PPRE cis-element reporter, Attagene transcription factor profiling; actives raise or lower the signal
# Experimental: ATG_CIS is a cell-based, multiplexed-readout assay that uses HepG2, a human liver cell line, with measurements taken at 24 hours after chemical dosing in a 24-well plate.ATG_PPRE_CIS is one of 52 assay component(s) measured or calculated from the ATG_CIS assay. It is designed to make measurements of mRNA induction, a form of inducible reporter, as detected with fluorescence intensity signals by Reverse transcription polymerase chain reaction (RT-PCR) and Capillary electrophoresis technology.Data from the assay component ATG_PPRE_CIS was analyzed into 1 assay endpoint. This assay endpoint, ATG_PPRE_CIS, was analyzed with bidirectional fitting relative to DMSO as the negative control and baseline of activity. Using a type of inducible reporter, measures of mRNA for gain or loss-of-signal activity can be used to understand the reporter gene at the transcription factor-level as they relate to the gene PPARA and PPARD and PPARG. Furthermore, this assay endpoint can be referred to as a primary readout, because this assay has produced multiple assay endpoints where this one serves a reporter gene function. To generalize the intended target to other relatable targets, this assay endpoint is annotated to the nuclear receptor intended target family, where the subfamily is non-steroidal.
# Human liver HepG2 cells are transiently transfected with multiple reporter transcription units (MRTUs) in 6-well plates using FuGene 6 reagent (Roche; 3 ml FuGene/1 mg DNA). The MRTU constructs are regulated by a cis-regulating element (promoter). […] A major difference between the CIS and TRANS system is that in CIS activities of endogenous TFs are measured, whereas the TRANS assay evaluates changes in activities of exogenous, chimeric NR-Gal4 proteins. […] At the end of 24 hour incubation, total RNA was isolated using TriZol reagent (Invitrogen). The isolated RNA is then reverse-transcribed using oligo(dT) primer and Mo-MLV reverse transcriptase (Invitrogen) with DNAse I (Ambion) treatment for 30 min. The one-tenth of the produced cDNA was amplified by PCR using Taq DNA polymerase (Invitrogen) and two reporter sequence-specific primers. The PCR products were fluorescently labeled by primer extension with 6-arboxyfluorescein (6-FAM) 5'-labeled reporter sequence-specific primer (2 min at 95 C, 20 s at 68 C and 10 min at 72 C) and these products were digested with 5U of HpaI (New England Biolabs) for 2h at 37 C. The fragments were purified using Qiaquick PCR columns (Qiagen), analyzed on an ABI 3130xL genetic analyzer (Applied Biosystems) with peak positions identified by using a set of X-rhodamine (ROX)-labeled MapMarker1000 molecular weight standards (BioVentures). The raw capillary electrophoresis data was processed using Attagraph software (Attagene).
SMILES,outcome,AC50
COC(=O)Nc1ccc(Cl)c(Cl)c1,inactive,–
CCCCCc1ccco1,inactive,–
CS(C)=O,inactive,–
CCCC[P+](CCCC)(CCCC)CCCC,inactive,–
COc1ccc(N=Nc2cc(C)c(N=Nc3ccc(S(=O)(=O)O)cc3)cc2OC)cc1,inactive,–
Cc1ncc([N+](=O)[O-])n1CCO,inactive,–
CCC1CCCCC1,inactive,–
CCCCCCCC/C=C\CCCCCCCC(=O)OCC,inactive,–
CCOc1ccc(N=Nc2ccc(C=Cc3ccc(N=Nc4ccc(OCC)cc4)cc3S(=O)(=O)O)c(S(=O)(=O)O)c2)cc1,inactive,–
CC(C)C(OC(=O)c1ccccc1)C(C)(C)COC(=O)c1ccccc1 (stereo not given),inactive,–
CC(=O)c1ccccn1,inactive,–
Nc1ccc(N)c2c1C(=O)c1ccccc1C2=O,–,4.05 µM (active)
CCC(C)c1cc([N+](=O)[O-])cc([N+](=O)[O-])c1OC(=O)OC(C)C (stereo not given),inactive,–
CCOCCOCCOCC,inactive,–
CCCCCCOC(=O)C(C)C,inactive,–
Nc1ccn([C@H]2CS[C@@H](CO)O2)c(=O)n1,inactive,–
CCCCCCCCSCCO,inactive,–
C=Cc1ccc(C(C)(C)C)cc1,inactive,–
[O-]n1ccccc1=S.[O-]n1ccccc1=S.[Zn+2],inactive,–
CCCN(CCC)S(=O)(=O)c1ccc(C(=O)O)cc1,inactive,–

SMILES,outcome,AC50
C1CCOC1,inactive,–
C1CCCCC1,inactive,–
COc1cc(Cl)c(OC)cc1N,inactive,–
CCO/C=C1\N=C(c2ccccc2)OC1=O,inactive,–
C=C(C)CNCC,inactive,–
CCCSc1ccc2nc(NC(=O)OC)[nH]c2c1,inactive,–
O=c1[nH]c(=O)c2cn[nH]c2[nH]1,inactive,–
CC(=O)Nc1ccc(C(=O)CCl)cc1,inactive,–
COC(=O)c1ccc(C)cc1C1=NC(C)(C(C)C)C(=O)N1 (stereo not given) (tested in a mixture with another compound),inactive,–
C#CC(C)N(C)C(=O)Nc1ccc(Cl)cc1 (stereo not given),inactive,–
C=Cc1ccc(C)cc1,inactive,–
CCc1cc(Cc2cc(CC)cc(C(C)(C)C)c2O)c(O)c(C(C)(C)C)c1,–,11.1 µM (active)
C=CCCC(=O)/C=C/C1C(C)=CCCC1(C)C (stereo not given),inactive,–
CCCC1O[C@@H]2C[C@H]3[C@@H]4CCC5=CC(=O)C=C[C@]5(C)[C@H]4[C@@H](O)C[C@]3(C)[C@]2(C(=O)CO)O1 (stereo not given in full),inactive,–
CC(C)(C)c1ccc(C(=O)O)cc1,inactive,–
CC(C)(C)OC(=O)c1ccc(O)cc1,–,87.7 µM (active)
c1ccc2[nH]cnc2c1,inactive,–
CC(C)=CCCC(C)CCOC=O (stereo not given),inactive,–
CC1(C)CCC[C@]2(C)[C@H]3CCO[C@]3(C)CC[C@@H]12,inactive,–
O=C(c1ccccc1)C(O)c1ccccc1 (stereo not given),inactive,–
